Laboratory results as given in the supplement of paper PMC4709259.
Counter-ions that a name gives are not always drawn. ± gives the standard deviation.

tested on: Jurkat; test: mean cell size (FSC-A) relative to DMSO control (fraction of control); higher = larger cells; settings: 48 h
In short: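 Jurkat cells at 600 cells/µl were incubated for 1 h and then treated for 48h with the Enzo Screen-Well FDA Approved Drug Library v2.0 at 25µM, with DMSO at 0.9% (v/v) final. Compounds that reduced counts below 20% of controls were retested in 10-fold dilutions down to 25nM. Cell count and mean cell size, taken as forward scatter area, were measured by flow cytometry relative to solvent-only controls. Each plate carried 6-12 controls, and values are means of 3 biological replicates.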

Row | SMILES | mean cell size
1 | CNC[C@H](O)c1cccc(O)c1 [Phenylephrine] (concentration: 25 µM) | 0.999 ± 0.036
2 | CCN(CC)CCNC(=O)c1cc(Cl)c(N)cc1OC [Metoclopramide·HCl] (concentration: 25 µM) | 0.951 ± 0.018
3 | O=C(O)CCCc1ccccc1 [Sodium Phenylbutyrate] (concentration: 25 µM) | 0.936 ± 0.024
4 | CC(C)(C)NC[C@H](O)COc1cccc2c1CCCC2=O [Levobunolol·HCl] (concentration: 25 µM) | 0.964 ± 0.056
5 | NCCCC[C@H](N[C@@H](CCc1ccccc1)C(=O)O)C(=O)N1CCC[C@H]1C(=O)O [Lisinopril·2H2O] (concentration: 25 µM) | 0.955 ± 0.022
6 | Cc1cccc(C)c1NC(=O)C1CCCCN1C (centres undefined) [Mepivacaine·HCl] (concentration: 25 µM) | 0.91 ± 0.035
7 | CC1(C)O[C@@H]2C[C@H]3[C@@H]4CCC5=CC(=O)C=C[C@]5(C)[C@H]4[C@@H](O)C[C@]3(C)[C@]2(C(=O)CO)O1 [Desonide] (concentration: 25 µM) | 0.948 ± 0.027
8 | Cc1ccc(-c2cc(C(F)(F)F)nn2-c2ccc(S(N)(=O)=O)cc2)cc1 [Celecoxib] (concentration: 25 µM) | 0.966 ± 0.029
9 | CC(=O)NCCCS(=O)(=O)O [Acamprosate] (concentration: 25 µM) | 1.05 ± 0.062
10 | O=C(O)CCCCCCCC(=O)O [Azelaic Acid] (concentration: 25 µM) | 0.921 ± 0.062
11 | Cn1nnc2c(C(N)=O)ncn2c1=O [Temozolomide] (concentration: 25 µM) | 0.959 ± 0.052
12 | CC(=O)Nc1ccc(O)cc1 [Acetaminophen] (concentration: 25 µM) | 1.03 ± 0.037
13 | NNCCc1ccccc1 [Phenelzine Sulfate] (concentration: 25 µM) | 0.942 ± 0.015
14 | Cc1c(-c2ccccc2)oc2c(C(=O)OCCN3CCCCC3)cccc2c1=O [Flavoxate·HCl] (concentration: 25 µM) | 1.01 ± 0.057
15 | CCOC(=O)O[C@]1(C(=O)OCCl)CC[C@H]2[C@@H]3CCC4=CC(=O)C=C[C@]4(C)[C@H]3[C@@H](O)C[C@@]21C [Loteprednol Etabonate] (concentration: 25 µM) | 0.892 ± 0.027
16 | OC(CNCC(O)C1CCc2cc(F)ccc2O1)C1CCc2cc(F)ccc2O1 (centres undefined) [Nebivolol·HCl] (concentration: 25 µM) | 1.15 ± 0.094
17 | N=C(N)c1ccc(OCCCCCOc2ccc(C(=N)N)cc2)cc1 [Pentamidine Isethionate] (concentration: 25 µM) | 0.878 ± 0.021
18 | Nc1nc(O)c2ncn(CCC(CO)CO)c2n1 [Penciclovir] (concentration: 25 µM) | 0.95 ± 0.021
19 | CC1(C)S[C@@H]2[C@H](NC(=O)[C@H](N)c3ccccc3)C(=O)N2[C@H]1C(=O)O [Ampicillin Trihydrate] (concentration: 25 µM) | 0.849 ± 0.05
20 | O=C(O)CCc1nc(-c2ccccc2)c(-c2ccccc2)o1 [Oxaprozin] (concentration: 2.5 µM) | 0.966 ± 0.014

Row | SMILES | mean cell size
21 | CCN1CC(CCN2CCOCC2)C(c2ccccc2)(c2ccccc2)C1=O (centres undefined) [Doxapram·HCl] (concentration: 25 µM) | 0.928 ± 0.013
22 | c1ccc2c(c1)CCCC2C1=NCCN1 (centres undefined) [Tetrahydrozoline·HCl] (concentration: 25 µM) | 0.9443 ± 0.007
23 | CO/N=C1\CN(c2nc3c(cc2F)c(=O)c(C(=O)O)cn3C2CC2)CC1CN (centres undefined) [Gemifloxacin] (concentration: 25 µM) | 1.09 ± 0.03
24 | C1N2CN3CN1CN(C2)C3 [Methenamine Hippurate] (concentration: 25 µM) | 1.03 ± 0.063
25 | CCCCNc1cc(C(=O)O)cc(S(N)(=O)=O)c1Oc1ccccc1 [Bumetanide] (concentration: 25 µM) | 0.952 ± 0.015
26 | COc1cc(NC(C)CCCN)c2ncccc2c1 (centres undefined) [Primaquine Phosphate] (concentration: 25 µM) | 1.01 ± 0.028
27 | COc1c(N2C[C@@H]3CCCN[C@@H]3C2)c(F)cc2c(=O)c(C(=O)O)cn(C3CC3)c12 [Moxifloxacin·HCl] (concentration: 25 µM) | 0.919 ± 0.01
28 | Cc1ccsc1C(=CCCN1CCC[C@@H](C(=O)O)C1)c1sccc1C [Tiagabine·HCl] (concentration: 25 µM) | 0.936 ± 0.064
29 | O=P(O)(O)C(Sc1ccc(Cl)cc1)P(=O)(O)O [Tiludronate Disodium] (concentration: 25 µM) | 0.961 ± 0.06
30 | CCCC(=O)O[C@]1(C(=O)COC(C)=O)CC[C@H]2[C@@H]3C[C@H](F)C4=CC(=O)C=C[C@]4(C)[C@@]3(F)[C@@H](O)C[C@@]21C [Difluprednate] (concentration: 25 µM) | 0.935 ± 0.037
31 | O=c1n(CCCN2CCN(c3cccc(Cl)c3)CC2)nc2ccccn12 [Trazodone·HCl] (concentration: 25 µM) | 0.967 ± 0.045
32 | C#C[C@]1(O)CC[C@H]2[C@@H]3CCC4=CC(=O)CC[C@@H]4[C@H]3CC[C@@]21C [Norethindrone] (concentration: 25 µM) | 0.948 ± 0.024
33 | C[N+](C)(C)CCOC(N)=O [Carbachol (Carbamylcholine ) Chloride] (concentration: 25 µM) | 0.962 ± 0.019
34 | CCC1=C(C)CN(C(=O)NCCc2ccc(S(=O)(=O)NC(=O)N[C@H]3CC[C@H](C)CC3)cc2)C1=O [Glimepiride] (concentration: 25 µM) | 0.94 ± 0.02
35 | CN(Cc1ccc(C(C)(C)C)cc1)Cc1cccc2ccccc12 [Butenafine·HCl] (concentration: 25 µM) | 0.97 ± 0.031
36 | Cc1cn([C@H]2C[C@H](N=[N+]=[N-])[C@@H](CO)O2)c(=O)[nH]c1=O [Zidovudine (3'-Azido-3'-Deoxythymidine)] (concentration: 25 µM) | 1.03 ± 0.025
37 | Cc1cccn2c(=O)c(-c3nnn[nH]3)cnc12 [Pemirolast Potassium] (concentration: 25 µM) | 0.938 ± 0.024
38 | CC(=O)Oc1ccccc1C(=O)Nc1ncc([N+](=O)[O-])s1 [Nitazoxanide] (concentration: 2.5 µM) | 0.9325 ± 0.0054
39 | NS(=O)(=O)c1cc2c(cc1Cl)NCNS2(=O)=O [Hydrochlorothiazide] (concentration: 25 µM) | 0.901 ± 0.044
